Test results reported in the supplement of paper PMC6555819.

Legend:
Test in all cases: PBM binding z-score (relative to random genomic background probes); higher = stronger binding; sequences stand for … in GC…GCGATTGACAGCGTAGAATGAAGG
[1] = system: PPARg:RXRa DBDmut IVT, anti-RXR (DBD mutation: RXRa K156A/R161A, NR concentration 270 nM, RXRa partner concentration 90 nM)
Method in brief: (§1)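 Binding buffer was PBS pH 7.4 with 2% milk, 0.02% Triton X-100, 1 mM DTT, 0.2 mg/mL BSA and 0.4 mg/ml salmon testes DNA. In it, ligand-free nuclear receptor dimers were incubated 1 h on custom Agilent 4×180K protein-binding microarrays carrying double-stranded probes. Antibodies against each partner (one per run) detected binding, and z-scores were calculated against random background probes after regression normalization of scanned fluorescence.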

[2] = system: PPARg:RXRa IVT, anti-PPARg (NR concentration 270 nM, RXRa partner concentration 90 nM)
Method in brief: as §1

[3] = system: PPARg DBDmut:RXRa IVT, anti-PPARg (DBD mutation: PPARg1 K132A/R137A, NR concentration 270 nM, RXRa partner concentration 90 nM)
Method in brief: as §1

[4] = system: PPARg DBDmut IVT, anti-PPARg (DBD mutation: PPARg1 K132A/R137A, NR concentration 270 nM)
Method in brief: as §1

[5] = system: PPARg homodimer (NR concentration 180 nM)
Method in brief: as §1

[6] = system: PXR homodimer (NR concentration 270 nM)
Method in brief: as §1

[7] = system: RARa:RXR (NR concentration 270 nM, RXRa partner concentration 90 nM)
Method in brief: as §1

[8] = system: RARa homodimer (NR concentration 270 nM)
Method in brief: as §1

[9] = system: RARb:RXRa (NR concentration 270 nM, RXRa partner concentration 90 nM)
Method in brief: as §1

[10] = system: RARb homodimer (NR concentration 270 nM)
Method in brief: as §1

[11] = system: RARg homodimer (NR concentration 270 nM)
Method in brief: as §1

[12] = system: RXRa DBDmut IVT, anti-RXR (DBD mutation: RXRa K156A/R161A, NR concentration 90 nM)
Method in brief: as §1

[13] = system: RXRa homodimer (NR concentration 180 nM)
Method in brief: as §1

[14] = system: THRa:RXRa (NR concentration 90 nM, RXRa partner concentration 90 nM)
Method in brief: as §1

[15] = system: THRa homodimer (NR concentration 90 nM)
Method in brief: as §1

[16] = system: VDR homodimer (NR concentration 270 nM)
Method in brief: as §1

[17] = system: PXR:RXRa (NR concentration 270 nM, RXRa partner concentration 90 nM)
Method in brief: as §1

[18] = system: RARg:RXRa (NR concentration 270 nM, RXRa partner concentration 90 nM)
Method in brief: as §1

[19] = system: VDR:RXRa (NR concentration 270 nM, RXRa partner concentration 90 nM)
Method in brief: as §1

Sequence	PBM binding z-score [1]	PBM binding z-score [2]	PBM binding z-score [3]	PBM binding z-score [4]	PBM binding z-score [5]	PBM binding z-score [6]	PBM binding z-score [7]	PBM binding z-score [8]	PBM binding z-score [9]	PBM binding z-score [10]	PBM binding z-score [11]	PBM binding z-score [12]	PBM binding z-score [13]	PBM binding z-score [14]	PBM binding z-score [15]	PBM binding z-score [16]	PBM binding z-score [17]	PBM binding z-score [18]	PBM binding z-score [19]
CGTCCAAGGTCAAAGGTCACTGAAGAGATGACGG	4.24	6.37	2.37	1.21	2.49	2.15	9	3.47	5.96	5.74	8.6	4.13	10.1	4.9	3.25	4.21			
ATATGTAGGTTAGGGTCATTCACAAAGTAGGGAA	6.56	6.82		1.75	2.3	2.17	4.83	2.07	3.49	3.69	3.1	2.7	5.07	4.38	2.96	3.86	4.57	3.98	4.61
ATATGTAGGTAAGGGTCATTCAGAAAGTAGGGAA	5.88	6.35		2.93	3.52	1.25	4.55	2.02	3.61	3.55	3.2	2.15	4.88	3.01	1.15	3.13	3.78	4.21	4.1
ATATGAAGGTTAGGGTCATTCAGAAAGTAGGGAA	1.38	2.78		1.79	3.99	2.32	5.28	2.29	3.66	3.58	3.36	2.29	5.38	4	3.15	4.12	4.59	4.37	4.6
CGAACTAGGTCGAAGGACAGTGAAAGGCGACGTA	4.92	5.17		-0.201	0.0184	-0.851	-0.0163	-0.8	1.18	0.802	1.1	0.469	0.475	0.508	-0.399	-0.311	-0.467	0.619	-0.183
CGAACTAGGTCAAAGGCCAGTGAAAGGCGACGTA	7.82	8.38		0.408	1.42	-0.54	3.18	-0.426	3.87	3.16	4.81	1.49	3.62	2.42	0.00822	-0.206	1.79	4.37	1.74
ATTTGTAGGTTAGGGTCATTCAGAAAGTAGGGAA	5.45	5.62		3.63	4.01	3.09	5.22	4.03	3.86	3.88	3.72	2.82	5.6	4.17	3.71	4.56	4.55	4.4	4.81
ATACGTAGGTTAGGGTCATTCAGAAAGTAGGGAA	0.761	2.44		0.669	3.09	1.89	4.85	1.86	3.39	3.19	3.37	2.35	5.33	4.07	2.92	3.67	4.27	4.12	4.37
TGAATGAGGTTAAAGGTCAGGGAACGTGGCGTCG	3.7	6.46	1.94	1.25	5.36	1.01		3.29	5.08	4.57	5.51	1.87		4.33	1.94	2.81		7.13	
CCGACGGGGGCAGAAAGGTTACCATACCATCCGG	0.901	2.55	3.18	2.71	2.43	2.06	3.91	0.566		3.29	3.58	1.16	3.31	2.99	0.6	2.21		4.2	4.49
CCTACTGGGTCATTCAGAGGTCATTGATCATATG	6.17	7.04	1.98	0.698	6.37	3.7		1.17	4.51	5.21	5.46	2.77	5.75	4.32	2.15	4.41			
CGATCTAGGTCAAAGGACAGTGAAAGGCGACGTA	7.67	8.1		1.86	2.2	-0.421	2.13	0.262	3.79	2.74	4.58	1.7	2.76	2.62	0.472	0.297	0.913	3.63	1.15
AGTCAAAGTTCAGGACGAGGTCACGTAAAGCACG	0.746	3.73	0.593	0.7	5.05	7.95		2.01		5.39	7.28	3.45	6.81		4.95	5.43			
CGAACTAGGTCACCATGACAGTGAAGAGGTTGGA	7.11	8.4		1.33	1.97	-0.124	2.42	0.707	4.23	3.31	5.26	1.18	3.17	2.99	1.41	0.264	1.4	4.27	1.78
ATACCAAGGTCATCGTGAGGTCGTTGATACTAAC	2.34	4.3	2.33	1.42	4.01	5.81	6	1.56	5.36	4.72	6.27	3.76	6.49		3.91	5.41			
ATATGTAGGTTAGTGTCATTCAGAAAGTAGGGAA	6.62	6.21		2.47	1.86	0.763	1.32	2.19	1.4	1.31	1.06	0.868	0.992	0.837	0.558	0.794	1.09	1.14	1.04

Sequence	PBM binding z-score [1]	PBM binding z-score [2]	PBM binding z-score [3]	PBM binding z-score [4]	PBM binding z-score [5]	PBM binding z-score [6]	PBM binding z-score [7]	PBM binding z-score [8]	PBM binding z-score [9]	PBM binding z-score [10]	PBM binding z-score [11]	PBM binding z-score [12]	PBM binding z-score [13]	PBM binding z-score [14]	PBM binding z-score [15]	PBM binding z-score [16]	PBM binding z-score [17]	PBM binding z-score [18]	PBM binding z-score [19]
CGAACTAGGTCACCAAGACAGTGAAGAGGTTGGA	7.83	8.54		0.905	1.16	-0.2	1.99	0.703	4.07	3.11	4.97	1.29	3.06	2.74	1.28	0.496	1.14	4.04	1.49
CGAACTAGGTCACCAGGACAGTGAGGAGGTTGGA	8.37	8.24		-0.39	1.56	-0.539	1.93	0.16	4.16	3.41	5.36	1.05	3.49	3.34	1.7	0.667	0.988	4.5	1.83
ATATGTAGGTTAGGGTCATTAAGAAAGTAGGGAA	6.33	6.81		3.64	3.28	1.85	4.79	1.97	3.32	3.33	2.76	2.22	4.57	3.9	2.76	3.54	3.9	3.59	3.86
CGTCCAAGGTCAATGCGAGGTCAGTGAAAGCATT	3.2	4.05	0.262	-0.0151	6.13	4.68		1.33	5.4	5.27	6.95	3.59	6.15		4.23	4.73			
ATATGTAGGTTACATGCGGGTCATTCAGGCTATG	7.67	7.33	2.78	2.03	1.57	1.11	3.24	0.618	2.01	2.51	2.18	0.745	3.16	2.85	0.633	2.05			
CGAACTAGGTTAAAGGACAGTGAAAGGCGACGTA	6.46	6.45		0.461	1.11	-0.159	0.0562	-0.221	1.72	1.34	1.38	-0.1	0.702	0.788	-0.308	-0.464	-0.281	1	-0.216
ATATGTGGGTTAGGGTCATTCAGAAAGTAGGGAA	6.19	6.44		2.69	4.09	3.66	5.02	3.33	3.45	3.67	3.23	2.95	5.55	4.42	4.11	4.92	5.1	4.16	4.97
CAAACTAGGTCACAGAGGTCAAAGTTCGTGCGTA	8.27	8.9	4.88	5.18	6.43	12.2		3.28	5.29	5.64	7.81	3.36		4.93	3.18	7.28		7.52	8.36
ATATCTAGGTTAGGGTCATTCAGAAAGTAGGGAA	6.71	6.95		2.23	3.98	2.01	4.78	2.98	3.43	3.56	3.32	2.56	4.98	4.14	3.56	4.16	4.33	4.06	4.41
TCTCGGAGGTCACGAAGGTCAGAGCTTTCCAGAG	4.48	6.17	0.14	-0.128	4.35	9.02	6.63	1.11		5.66	8.12	3.05		4.64	2.29	5.14			
ACTAGTGGGTCAGCTGAGGTCACACACAATTCGG	6.51	6.96	1.71	0.986	4.18	1.68	5.69	1.85	4.45	5.07	6.44	1.74	5.48		4.71	4.55		5.77	
CGAACTAGGTCACCAGGACTGTGAAGAGGTTGGA	8.46	8.71		1.86	3.94	-0.354	2.79	0.25	4.27	3.39	5.16	1.46	3.6	3.24	1.3	0.447	1.55	4.54	2.26
CGAACTAGGTCAATGGACAGTGAAAGGCGACGTA	7.65	7.92		4.35	2.53	-0.177	1.18	0.235	3.51	2.45	4.17	1.14	2.14	1.93	-0.00999	0.0508	0.477	3.17	0.802
ATATGTAGCTTAGGGTCATTCAGAAAGTAGGGAA	0.587	2.1		1.21	1.78	0.915	4.2	1.36	3.24	2.97	2.73	2.16	4.87	4.07	3.15	3.71	4.04	3.71	4.27
CGTCCAAGGTAAGAGAGGTCAGTGAATGCCGAGT	0.589	0.75	-1.12	-1.45	1.77	1.61	3.12	0.562		3.65	3.04	0.742	2.46	2.91	1.13	1.93		2.87	
ATATGTAGGTGAGGGTCATTCAGAAAGTAGGGAA	7.49	7.69		2.2	2.51	1.81	3.81	2	2.97	3.13	3.06	1.67	3.67	2.56	1.31	2.76	3.02	3.24	
